Outcome and inhibition data for eight molecules are collected here from PubChem BioAssay.

Each structure is given as a SMILES string. For some assays here: Measured potencies and affinities stand elsewhere. The source made the active and inactive calls.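 Rule for the calls, unless noted: active = compound raising the membrane signal above positive-control mean plus 3 SD in both repeats, and a primary screen hit; inactive = the rest.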

For assay [1], the system named is TRPC4 beta (transient receptor potential cation channel C4), mouse. The experiment in a line: activators of mouse TRPC4 channel, confirmation, cell-based, Fluo4 calcium, HEK293 TRPC4beta/mu-opioid, duplicates, 10 µM (AID 2426;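 active = fluorescence ratio normalized to control raised more than 50% in primary screen plus both repeat runs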). As to conditions: Fluo4 calcium fluorescence, at 10 µM; active compounds read high.
Assay [2] deals with transient receptor potential cation channel C4 beta (TRPC4), mouse. In words: activators of mouse TRPC4 channel, confirmation, cell-based, second round, Fluo4, HEK293 TRPC4beta/mu-opioid, 1 µM (AID 2461;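 active = primary screen active and over 50% activation in each of two duplicate runs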). As to conditions: Fluo4 calcium fluorescence, at 1 µM; active compounds read high.
For assay [3], the system named is TRPC4 (transient receptor potential cation channel C4 beta), mouse. The experiment in a line: positive allosteric modulators of mouse TRPC4, confirmation, cell-based, second round, Fluo-4, HEK293 TRPC4beta/mu-opioid, 1 µM (AID 2554;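 active = primary screen hit whose fluorescence ratio, in both repeats, exceeds the weak agonist control mean by 3 SD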). As to conditions: DAMGO EC20, Fluo-4 calcium flux, at 1 µM; active compounds read high.
Assay [4] concerns TRPC4 beta (transient receptor potential cation channel C4), mouse. The experiment in a line: positive allosteric modulators of mouse TRPC4, confirmation, cell-based, Fluo-4, HEK293 TRPC4beta/mu-opioid (AID 2555;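 active = primary screen hit whose calcium fluorescence ratio, in both repeats, exceeds the weak agonist control mean by 3 SD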). The settings on record: DAMGO EC20, Fluo-4 calcium flux, at 10 µM; active compounds read high. For orientation: A change in cytosolic calcium serves as a functional read-out for many receptors and channels.

The target in assay [5] is Short transient receptor potential channel 4 (Mus musculus) (UniProt Q9QUQ5). The experiment in a line: inhibitors of mouse TRPC4 channel, confirmation, cell-based, Fluo4, HEK293 TRPC4beta/mu-opioid (AID 2636;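 active = calcium signal cut by more than 3 SD below the full-agonist control yet still positive, in both repeats and the earlier primary screen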). The settings on record: DAMGO, Fluo4 calcium flux, at 10 µM; active compounds read high.
The target is the same in assay [6]. The experiment in a line: inhibitors of mouse TRPC4 channel, confirmation, cell-based, second round, Fluo4, HEK293 TRPC4beta/mu-opioid, 1 µM (AID 2637;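 active = calcium signal ratio cut to more than 3 SD under the fully stimulated control mean yet still positive, in both repeats and the primary screen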;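 for inhibition: percent of integrated ratio relative to wells lacking test compound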). The settings on record: Fluo4 calcium flux, DAMGO, at 1 µM; active compounds read high.
Assay [7] has the same target. In words: mouse TRPC4 channel activators, dose response, cell-based, HEK293 TRPC4/mu-opioid, Fluo-4 calcium (AID 434937;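 active = primary screen activator hit with a dose response curve and TRPC4 channel activation at any tested dose; inactive = no activation, no dose response, or not a primary hit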).
Assay [8] shares this target. The experiment in a line: TRPC4 positive allosteric modulators, dose response, cell-based, HEK293 TRPC4/mu-opioid, Fluo-4 calcium, EC20 DAMGO (AID 434941;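 active = earlier screen potentiator hit that boosts the TRPC4 ion channel at some dose, with a dose response; inactive = no potentiation, no dose response, or not a prior hit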;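 note: calcium entry triggered by an EC20 dose of DAMGO at the co-expressed mu-opioid receptor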).
The target of assay [9] is Short transient receptor potential channel 6 (Mus musculus) (UniProt Q61143). The experiment in a line: inhibition of mouse TRPC6 channel, confirmation, selectivity assay for TRPC4 inhibitor project, cell-based, HEK293, membrane potential dye, duplicate (AID 434948;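 active = active in primary screen and both duplicates, each dropping signal beyond three positive-control SD with fluorescence still positive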). The settings on record: HEK293 TRPC6, membrane potential dye fluorescence, at 10 µM, stimulated with maximal-effect acetylcholine; active compounds read high.

For assay [10] the target is unchanged. In words: activation of mouse TRPC6 channel, confirmation, selectivity assay for TRPC4 activator project, cell-based, HEK293, membrane potential dye, duplicate (AID 434950;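 active = membrane potential signal rise above negative control mean plus 3 SD in both duplicates, also active in the earlier TRPC4 screen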). The settings on record: HEK293 TRPC6, membrane potential fluorescence, at 10 µM; active compounds read high.
Assay [11] shares this target. The experiment in a line: TRPC6 potentiation by TRPC4 potentiator hits, confirmation, selectivity assay for TRPC4 potentiator project, HEK293 cells, membrane potential dye, duplicate (AID 434952). As to conditions: HEK293 TRPC6, membrane potential dye fluorescence, at 10 µM, maximal acetylcholine added after compound; active compounds read high.
Assay [12] concerns the target Short transient receptor potential channel 4 (Mus musculus) (UniProt Q9QUQ5). In words: calcium flux activators in TRPC4/5HT1a cells, counter-screen for TRPC4 activator project, cell-based, second counter screen, HEK293 TRPC4/5HT1a, Fluo-4 (AID 434977;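 active = calcium signal rise above buffer-control mean plus 5 SD in both duplicates, and also a hit in the primary screen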). The settings on record: Fluo-4 calcium flux, at 10 µM; active compounds read high.
Assay [13] can be described thus: calcium flux inhibitors in TRPC4/5HT1a cells, confirmation, counter-screen for TRPC4 inhibitor project, cell-based, second counter screen, HEK293 TRPC4/5HT1a, Fluo-4 (AID 434978;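 active = primary screen active whose calcium signal fell more than 3 SD beyond the full-serotonin control mean in both duplicate plates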;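 for Outcome: serotonin given first at submaximal then at maximal dose after compound preincubation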). The settings on record: Fluo-4 calcium flux, at 10 µM, serotonin added to trigger calcium flux; active compounds read high.
The subject of assay [14] is TRPC4 (mouse), co-expressed with 5HT1a in HEK293. The experiment in a line: calcium flux potentiators in TRPC4/5HT1a cells, confirmation, counter-screen for TRPC4 potentiator project, cell-based, second counter screen, HEK293 TRPC4/5HT1a, Fluo-4 (AID 434979;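 active = signal rise over 3 SD above mean of control wells given weak agonist, in both repeats and first screen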). The settings on record: Fluo-4 calcium flux, at 10 µM, serotonin added at its EC20 dose; active compounds read high.
Assay [15] in a line: calcium flux activation in mu-opioid HEK293 cells, confirmation, counter-screen for TRPC4 activator project, cell-based, HEK293 mu-opioid receptor line (AID 449723;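 active = hit in primary screen, with calcium signal over 5 SD above buffer well mean in both duplicates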;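 note: counter screen cells carry the mu-opioid receptor alone and lack TRPC4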). The settings on record: Fluo-4 calcium fluorescence, at 10 µM; active compounds read high.
Assay [16] in a line: calcium flux enhancement in mu-opioid HEK293 cells, confirmation, counter-screen for TRPC4 allosteric potentiator project, cell-based, HEK293 mu-opioid receptor line (AID 449724;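 active = calcium signal rise more than 3 SD above the low-dose agonist control mean, in both duplicate plates and the primary screen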;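 note: HEK293 cells carrying mu-opioid receptor only with no TRPC4 channel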). The settings on record: Fluo-4 calcium flux, at 10 µM, compound added before EC20 DAMGO stimulus; active compounds read high.

Short transient receptor potential channel 6 (Mus musculus), sequence (Q61143 whole entry, looked up): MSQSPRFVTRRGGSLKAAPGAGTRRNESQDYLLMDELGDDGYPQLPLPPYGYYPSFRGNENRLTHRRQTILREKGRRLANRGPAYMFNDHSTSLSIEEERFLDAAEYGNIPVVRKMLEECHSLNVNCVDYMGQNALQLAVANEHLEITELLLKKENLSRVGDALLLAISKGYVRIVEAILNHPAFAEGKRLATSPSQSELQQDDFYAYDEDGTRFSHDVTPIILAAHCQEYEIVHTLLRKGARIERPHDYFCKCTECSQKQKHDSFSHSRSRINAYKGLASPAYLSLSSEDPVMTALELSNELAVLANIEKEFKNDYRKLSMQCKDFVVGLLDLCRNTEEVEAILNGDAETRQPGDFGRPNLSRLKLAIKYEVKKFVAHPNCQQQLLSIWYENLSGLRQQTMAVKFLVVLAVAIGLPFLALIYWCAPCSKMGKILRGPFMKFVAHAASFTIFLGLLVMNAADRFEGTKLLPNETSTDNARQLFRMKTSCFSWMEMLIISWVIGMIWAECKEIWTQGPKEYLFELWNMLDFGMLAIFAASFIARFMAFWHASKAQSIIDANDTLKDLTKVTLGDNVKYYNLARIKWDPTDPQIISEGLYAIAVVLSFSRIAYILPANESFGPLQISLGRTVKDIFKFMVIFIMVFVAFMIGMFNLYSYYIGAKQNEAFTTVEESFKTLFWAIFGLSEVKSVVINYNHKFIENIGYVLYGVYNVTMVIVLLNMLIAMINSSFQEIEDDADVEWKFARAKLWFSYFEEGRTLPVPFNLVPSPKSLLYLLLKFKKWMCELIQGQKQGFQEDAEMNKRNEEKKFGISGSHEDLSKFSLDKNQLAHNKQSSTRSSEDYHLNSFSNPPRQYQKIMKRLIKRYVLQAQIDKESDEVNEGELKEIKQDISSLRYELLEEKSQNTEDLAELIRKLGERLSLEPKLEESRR
Short transient receptor potential channel 4 (Mus musculus), sequence (Q9QUQ5 whole entry, looked up): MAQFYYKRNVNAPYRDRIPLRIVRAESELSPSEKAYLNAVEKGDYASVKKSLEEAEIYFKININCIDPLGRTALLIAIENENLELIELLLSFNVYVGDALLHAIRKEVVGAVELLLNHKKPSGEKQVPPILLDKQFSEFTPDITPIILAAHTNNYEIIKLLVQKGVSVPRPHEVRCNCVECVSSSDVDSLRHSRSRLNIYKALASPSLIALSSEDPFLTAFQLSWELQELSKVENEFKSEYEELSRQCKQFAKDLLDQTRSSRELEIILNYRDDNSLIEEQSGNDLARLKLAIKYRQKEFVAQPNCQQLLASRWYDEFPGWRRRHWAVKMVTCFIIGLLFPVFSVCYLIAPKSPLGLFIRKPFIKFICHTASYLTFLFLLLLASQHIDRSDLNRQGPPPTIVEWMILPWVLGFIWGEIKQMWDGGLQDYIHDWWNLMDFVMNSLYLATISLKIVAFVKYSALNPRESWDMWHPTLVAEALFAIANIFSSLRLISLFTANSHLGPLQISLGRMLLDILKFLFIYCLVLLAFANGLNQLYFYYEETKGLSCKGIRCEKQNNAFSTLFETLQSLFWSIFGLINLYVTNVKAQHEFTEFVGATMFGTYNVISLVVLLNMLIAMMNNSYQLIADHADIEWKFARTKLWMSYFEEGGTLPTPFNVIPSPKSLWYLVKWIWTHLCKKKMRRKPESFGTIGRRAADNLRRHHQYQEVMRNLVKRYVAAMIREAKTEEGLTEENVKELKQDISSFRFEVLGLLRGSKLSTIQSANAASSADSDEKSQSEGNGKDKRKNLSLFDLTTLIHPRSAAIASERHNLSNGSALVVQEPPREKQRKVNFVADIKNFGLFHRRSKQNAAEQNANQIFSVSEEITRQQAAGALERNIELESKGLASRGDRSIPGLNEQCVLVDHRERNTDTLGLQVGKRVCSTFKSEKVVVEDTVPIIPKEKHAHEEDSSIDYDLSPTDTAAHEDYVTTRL

As usually defined, the inhibition is the percentage by which the read-out fell short of the control. Take `CCc1cc(C(c2cccc(OC)c2)N2CCOCC2)c(NC(=O)c2ccccc2)s1` (stereo not drawn): the outcome in assay [1], in assay [2], in assay [3], in [4], in [6] and in [7] was inactive. Besides, the outcome in [8], in assay [9], in assay [10], in [11], in assay [12] and in assay [14] was inactive. The result in assay [15] and in [16] was inactive. Moreover, the inhibition in assay [5] is 62% (active); in assay [13], 28% (active).

As for `CCCn1nc([N+](=O)[O-])c(C(C#N)c2nc3ccccc3o2)c(Cl)c1=O` (stereo not drawn), the result in [1], in [2], in assay [3], in assay [4], in assay [6] and in [7] was inactive. The outcome in assay [8], in assay [10], in assay [11], in [12], in assay [14] and in [15] was inactive. Also, the outcome in assay [16] was inactive. Besides, the inhibition is 96% (active) in assay [5], 28% (active) in assay [9] and 39.9% (active) in assay [13].

Take `CC(C)C(NC(=O)c1ccc(C(C)(C)C)cc1)C(=O)NCC(c1ccccc1)N(C)C` (stereo not drawn): the result in assay [1], in assay [2], in assay [3], in [4], in assay [7] and in assay [8] was inactive. In addition, the result in [9], in assay [10], in [11], in assay [12], in [13] and in [14] was inactive. Further, the result in assay [15] and in assay [16] was inactive. The results for the inhibition in assay [5] and in assay [6] were 82% (active) and 70% (active), respectively.

Turning to `CC1(C)CC2CC(C)(CN2C(=O)c2cc(-c3ccc(O)cc3)on2)C1` (stereo not drawn), the result in [1], in assay [2], in assay [3], in [4], in assay [6] and in assay [7] was inactive. Moreover, the result in assay [8], in assay [9], in [10], in assay [11], in [12] and in [14] was inactive. For the same molecule, the outcome in assay [15] and in assay [16] was inactive. The inhibition in [5] was 81% (active); in [13] it was 31.1% (active).

`CCn1c(=N)n(CC(=O)c2ccc(Br)s2)c2ccccc21`: the outcome in assay [1], in assay [2], in assay [3], in assay [4], in [5] and in [6] was inactive. The outcome in assay [7], in assay [8], in assay [10], in [11], in assay [12] and in assay [13] was inactive. The result in assay [14], in assay [15] and in assay [16] was inactive. Moreover, in [9], the inhibition is 59% (active).

For `CCCn1c(=O)c2ccccc2n2c(SCCOc3ccccc3)nnc12`, the outcome in [1], in assay [2], in [3], in assay [4], in assay [6] and in [7] was inactive. For the same molecule, the result in [8], in assay [9], in [10], in [11], in [12] and in assay [14] was inactive. Also, the outcome in assay [15] and in assay [16] was inactive. The inhibition in [5] was 67% (active); in [13] it was 37.4% (active).

For `Cc1ccc(S(=O)(=O)c2cnc(-c3ccccc3)nc2N2CCN(C)CC2)cc1`, the result in assay [1], in assay [2], in assay [3], in assay [4], in assay [6] and in [7] was inactive. The result in assay [8], in assay [9], in assay [10], in assay [11], in assay [12] and in assay [13] was inactive. The outcome in assay [14], in assay [15] and in assay [16] was inactive. Besides, the inhibition in assay [5] was 64% (active).

`Cc1nn(-c2cccc(Cl)c2)c2nc(C(F)(F)F)[nH]c(=O)c12`: the outcome in assay [1], in assay [2], in [3], in assay [4], in [7] and in assay [8] was inactive. In addition, the molecule was called inactive in assay [9], in assay [10], in assay [11], in assay [12], in assay [14] and in assay [15]. For the same molecule, the outcome in assay [16] was inactive. In addition, the inhibition was 95% (active) in [5], 56% (active) in assay [6] and 34.8% (active) in assay [13].
